PAX8 reporter: lowers PAX8-driven luciferase in RMG-I cells | 360,000 compounds, 1.2% hits | RMG-I TPO-luciferase reporter, SteadyGlo, 24 h | inhibition, % at 12.6 µM;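 active = mean replicate inhibition at least 60% with every replicate also reaching 60%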;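 also: luciferase light reporting Pax8 driven TPO promoter activity; plate controls were median of neutral control wells for no effect and mitoxantrone controls for full effect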
EWS-Fli block: inhibitors of EWS/Fli oncoprotein transcriptional activity. 350,000 compounds, 0.67% hits. A673 NR0B1-luciferase reporter, viability-normalised. inhibition, % at 12.6 µM;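 active = mean inhibition of at least 50% after viability correction, with every replicate also passing that limit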;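 also: firefly luciferase signal divided by Alamar Blue viability fluorescence both relative to DMSO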
KKLEB tox: counter-screen for CF NF-kB inhibitors: cytotoxicity; AID 602141; 360,000 compounds, 0.36% hits; activity change (cytotoxicity), % at 5 µM; KKLEB CF airway cells viability, ATPlite luminescence, overnight; stronger effect = lower value; cells stimulated with P. aeruginosa culture filtrate;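 active = corrected activity change at or below -50% at 5 µM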
HIF-2a inh: inhibitors of HIF-2a; AID 624352; inhibition, % at 18.8 µM; 786-0 RCC cells HIF-2a reporter, luciferase luminescence, overnight; 360,000 compounds, 0.72% hits;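 active = inhibition of the luminescence signal of 40% or more relative to plate controls, in a single-dose primary screen at 18.75 µM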
CF NFkB inh: inhibitors of cystic fibrosis induced NF-kB; inhibition, % at 5 µM; 360,000 compounds, 0.86% hits; KKLEB NF-kB-GFP reporter, PAF-induced, GFP fluorescence overnight;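 active = at least 50% inhibition at 5 µM, scaled per plate between neutral and stimulator controls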;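 also: PAF is a Pseudomonas aeruginosa culture filtrate used as stimulus; plate controls were PAF-stimulated DMSO wells for no effect and unstimulated DMSO wells for full effect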
Active calls of the source: *; nt = no result shown. Sampled rows, rich in hits. Any-hit rate of the full collection: about 2.1%.

SMILES | PAX8 reporter | EWS-Fli block | KKLEB tox | HIF-2a inh | CF NFkB inh
O=C(C[C@H]1CC[C@@H](NC(=O)c2ccncc2)[C@H](CO)O1)Nc1ccc(-c2ccccc2)cc1 | nt | -3.8 | nt | nt | nt
C[C@@H]1CN([C@@H](C)CO)C(=O)c2cc(C#CCN(C)C)cnc2O[C@H]1CN(C)Cc1cccc(C(=O)O)c1 | nt | -9.1 | nt | nt | nt
C[C@H](CO)N1C[C@H](C)[C@H](CN(C)Cc2ccc(-c3ccccc3)cc2)Oc2ccc(NS(=O)(=O)c3ccc(F)cc3)cc2CC1=O | 112.8* | -14.3 | nt | nt | nt
O=C1C=CC2(C=C1)O[C@H](Cc1ccccc1)[C@@H](Cc1ccccc1)O2 | 121.3* | 49.0 | -98.2* | 92.4* | 95.6*
CC(=O)N(c1ccccc1C)C1CCCC1 | 4.3 | -3.9 | 8.1 | 16.9 | -13.3
CCN(CC)c1ccc(-c2nn3c(-c4ccccc4OC)nnc3s2)cc1 | nt | nt | -47.6 | 27.5 | 53.3*
c1ccc(C2[C@H]3CN(Cc4cccnc4)[C@H](c4ccccc4)C34CC2(c2cccnc2)C4)cc1 (stereo not given in full) | -10.2 | 13.4 | 1.4 | 14.6 | 22.0
Nc1nc(CCl)nc(Nc2ccccc2)n1 | 88.5* | 33.8 | -5.9 | -48.7 | 0.5
NCC(c1ccccc1)c1c[nH]c2ccccc12 (stereo not given) | -2.7 | -9.7 | -9.7 | 2.1 | -0.4
CN(C)c1ccc(CNC(=O)C2(C)Cc3c(-c4cccc(C(F)(F)F)c4)ccnc3O2)cc1 (stereo not given) | 18.4 | 8.1 | -15.7 | 18.4 | 18.7
CCOc1ccc(-c2csc(NC(=O)CSC3=NC(=O)CN3C(C)=O)n2)c2ccccc12 | 6.2 | nt | 6.3 | 10.0 | -17.2
COc1cc(-c2cnc3c(NC=O)cc(-c4ccccc4)cn23)cc(OC)c1OC | 92.0* | 59.4* | -8.9 | -15.6 | 43.4
COc1ccc(S(=O)(=O)N2CCCCN3[C@H](C2)[C@H](c2ccc(C#CC(C)C)cc2)[C@@H]3CO)cc1 | 102.4* | 12.7 | nt | nt | nt
CC(C)NC(=O)N(C)C[C@H]1OCc2ccccc2-c2ccccc2C(=O)N([C@@H](C)CO)C[C@@H]1C | nt | -15.5 | nt | nt | nt
CO[C@H]1CN(C)C(=O)c2ccc(NC(=O)c3cc(C)on3)cc2OC[C@@H](C)N(CC2CC2)C[C@H]1C | 1.5 | -2.8 | nt | nt | nt
Cc1ccccc1-c1cc(C(=O)Nc2sc(C(=O)OC(C)C)c(C)c2C#N)c2ccccc2n1 | 80.6* | nt | -54.3* | 2.6 | 56.2*
N/C(=N\OC(=O)c1ccc2ccccc2c1)c1ccccn1 | 75.3* | 80.3* | -67.6* | 25.5 | 19.3
CCCN(C)C[C@H]1OCCCC[C@@H](C)Oc2ccc(NC(=O)Nc3ccc(C(F)(F)F)cc3)cc2C(=O)N([C@H](C)CO)C[C@H]1C | 82.3* | -5.0 | nt | nt | nt
C[C@H](CO)N1C[C@H](C)[C@@H](CN(C)C(=O)C2CCCCC2)OCCCC[C@H](C)Oc2ccc(NS(=O)(=O)c3ccc(Cl)cc3)cc2C1=O | 87.7* | -11.3 | nt | nt | nt
COc1ccccc1-c1cc2nc(-c3ccccc3)cc(N3CCN(C(=O)c4ccoc4)CC3)n2n1 | 67.1* | 21.9 | 12.1 | -12.3 | 3.9
CNC[C@H]1OCCCC[C@H](C)Oc2ccc(NS(=O)(=O)c3ccc(F)cc3)cc2C(=O)N([C@H](C)CO)C[C@@H]1C | -15.6 | -2.1 | nt | nt | nt
COC(=O)c1cccc(CSc2nc3ccccc3[nH]2)c1 | -37.5 | 58.8* | -1.5 | -27.5 | -0.8
Cc1nnc(N/N=C/c2cc(C)n(-c3ccc(F)cc3)c2C)n1N | 119.7* | -8.4 | -1.3 | -38.3 | -33.2
CC(C)CC(=O)/C=C/n1c(=S)oc2ccccc21 | -9.7 | nt | -76.9* | 90.7* | 91.8*
COC(=O)c1c(NC(=O)Cc2ccccc2)sc2c1CCN(C(C)C)C2 | -8.4 | -7.3 | 19.5 | -31.2 | -17.9
SMILES | PAX8 reporter | EWS-Fli block | KKLEB tox | HIF-2a inh | CF NFkB inh
COCC(=O)Nc1ccc2c(c1)C(=O)N(C)[C@H]1CC[C@H](CC(=O)NCc3ccccc3Cl)O[C@@H]1CO2 | 9.6 | -2.3 | nt | nt | nt
OC1c2cc(Br)ccc2N=C2CCCCCN21 (stereo not given) | 70.1* | -27.1 | -0.7 | -144.6 | 1.2
C[C@@H]1CCCCO[C@@H](CN(C)C(=O)Nc2cccc3ccccc23)[C@H](C)CN([C@H](C)CO)C(=O)c2cc(NC(=O)CCC(F)(F)F)ccc2O1 | 67.0* | 27.3 | nt | nt | nt
COc1ccccc1-c1nnc(NC(=O)CCS(=O)(=O)c2ccccc2)o1 | 15.7 | -6.1 | -1.7 | 12.6 | 21.3
CCCCNc1c(-c2cccc(-c3ccc(OC)cc3)c2)nc2cc(C)ccn12 | 3.3 | 25.8 | -13.0 | -80.5 | 20.1
CCN(CC)c1ccc(/C=C/c2cccc[n+]2C)c(OC)c1 | 95.2* | 11.1 | -13.8 | -4.1 | -109.8
CSc1ncc(Cl)c(C(=O)Nc2ccc(NC(C)=O)cc2)n1 | 1.5 | 6.8 | 8.1 | -5.2 | -15.7
C[C@@H]1CN([C@H](C)CO)C(=O)c2cc(NS(=O)(=O)c3ccc(Cl)cc3)ccc2O[C@@H](C)CCCCO[C@H]1CN(C)C(=O)C1CCCCC1 | 85.4* | 8.3 | nt | nt | nt
COc1cc2c(cc1O)CC[C@@H]1[C@@H]2CC[C@]2(C)[C@@H](O)CC[C@@H]12 | nt | nt | 1.7 | 23.0 | 39.4
CCC(=O)N1C[C@H](C)[C@@H](OC)CN(C)C(=O)c2ccc(NC(=O)Nc3cccc(F)c3)cc2OC[C@H]1C | nt | -2.8 | nt | nt | nt
CCN1C(=O)[C@@H]2Cc3c([nH]c4ccccc34)C(c3cc(OC)c(OC)c(OC)c3)N2C1=S (stereo not given in full) | 33.2 | 7.9 | -5.1 | 13.5 | -100.2
CC(=O)N(C)C[C@@H]1Oc2cc(C#CC3CCCC3)ccc2S(=O)(=O)N([C@H](C)CO)C[C@@H]1C | 4.6 | 13.2 | nt | nt | nt
Cc1ccc(N=C2C(=O)Nc3ccccc32)cc1 | 7.2 | 32.5 | 16.2 | 10.7 | 0.5
CC[C@H](C)[C@@H](C(=O)NCCCCCCCCCCC(=O)N1CCN(C(=O)OC(C)(C)C)CC1)n1cc(CCCCCNC(=O)OC(C)(C)C)nn1 | 63.0* | 22.8 | -1.4 | 1.9 | 9.9
CC(C)NC(=O)Nc1ccc2c(c1)C(=O)N([C@@H](C)CO)C[C@@H](C)[C@@H](CN(C)C(=O)Cc1ccccc1)OCCCC[C@H](C)O2 | -0.2 | nt | nt | nt | nt
CC1CC2C(C(O)CC3(C)C2CCC3(O)C(=O)CO)C2(C)C=CC(=O)C=C12 (stereo not given) | 4.6 | -6.5 | 11.1 | 16.8 | 76.0*
O=C(Nc1ccc(F)cc1)N1CCCCN2[C@@H](CO)[C@H](c3ccc(C#Cc4ccccc4)cc3)[C@@H]2C1 | 69.9* | 60.5* | nt | nt | nt
Cc1cc(/C=C2\Sc3ccccc3N2C)cc(C)[n+]1CC1CCCO1 (stereo not given) | 77.9* | 46.6 | -28.9 | -1.8 | -4.2
Cc1noc(C)c1S(=O)(=O)Nc1ccc2c(c1)CC(=O)N([C@H](C)CO)C[C@@H](C)[C@@H](CN(C)CC1CC1)O2 | nt | -0.8 | nt | nt | nt
O=[N+]([O-])c1cc(S(=O)(=O)NCCCN2CCOCC2)ccc1Cl | nt | nt | -0.9 | 8.7 | 13.4
CC(C)=CCc1c(O)cc(O)c2c(=O)c(O[C@@H]3O[C@@H](C)[C@H](O)[C@@H](O)[C@H]3O)c(-c3ccc(O)cc3)oc12 | nt | nt | 13.5 | -0.1 | 67.5*
COc1ccc(-n2c(C)c(C(C)=O)c(C(C)=O)c2C)cc1 | nt | nt | -13.4 | 7.2 | 8.0
COc1ccc2c3c([nH]c2c1)[C@@H](CO)N(C(=O)C1CCCC1)CC31CCN(C)CC1 | 0.4 | -8.5 | nt | nt | nt
O=C(Nc1nc2ccc(F)cc2s1)c1ccccn1 | 74.7* | 83.8* | nt | nt | nt

Assay outcomes as filed in PubChem BioAssay.
